High-throughput results as filed in PubChem BioAssay.
a7 integrin act: integrin-mediated muscular dystrophy alleviation activation. alpha7betagal myoblasts, beta-gal FDG fluorescence, 48 h. 350,000 tested, 0.064% active. Potency, µM (doses to about 38.3 µM), for the others: top-dose activation, usual class: activators; active = well fitted activation curve with a large enough effect;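 note: potency is the fitted concentration of half-maximal effect; 100% = response of the positive control SU9516; nearly all actives have a fitted effect of over 60% in size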
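Alpha7betagal+/- myoblasts (passage 13) were plated 16-24 hr, then exposed to compounds (1:260 dilution of DMSO stock) for 48 hours at 37C. After MPER lysis, β-galactosidase reporter activity was read as FDG fluorescence (ex 480/em 540) after 30 minutes.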
D3 ag: D3 dopamine receptor (human) agonism; P35462; D3R DiscoveRx beta-arrestin cells, luminescence, 90 min; max activation, %; 410,000 tested, 0.58% active; AID 652048; in the data active = max activation above about 30%; note: 0% is about no effect
Target sequence (P35462 whole entry, looked up): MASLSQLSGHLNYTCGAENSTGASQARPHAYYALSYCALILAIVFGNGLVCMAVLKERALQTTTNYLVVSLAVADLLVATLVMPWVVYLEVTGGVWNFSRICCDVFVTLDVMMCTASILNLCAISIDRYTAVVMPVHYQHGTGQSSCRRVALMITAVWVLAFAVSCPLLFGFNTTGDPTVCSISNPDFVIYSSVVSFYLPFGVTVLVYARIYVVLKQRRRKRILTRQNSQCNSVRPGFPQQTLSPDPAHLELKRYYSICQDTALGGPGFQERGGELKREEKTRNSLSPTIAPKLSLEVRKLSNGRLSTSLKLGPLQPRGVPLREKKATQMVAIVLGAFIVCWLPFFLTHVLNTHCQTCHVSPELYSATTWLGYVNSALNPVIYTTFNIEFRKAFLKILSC
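Cells at 1500/well, incubated overnight, then treated with pinned compounds (dopamine as control) for 90 min at 37 degrees C. DiscoveRx reagent added for 30 - 60 minutes at room temperature; luminescence read.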
D3 antag: antagonists of human D3 dopamine receptor | AID 652054 | D3R cells, DiscoveRx beta-arrestin luminescence, antagonist mode; active compounds read low | 360,000 tested, 2.5% active | max response, negative = inhibition, % | P35462; in the data active = max response below about -50%; note: % is set by controls: 0 for no effect and ±100 for the full control effect
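Cells expressing the human receptor were seeded at 1500 cells/well, incubated overnight at 37 degrees C in 5% CO2, then exposed to library compounds with dopamine controls for 90 minutes at 37 degrees C before luminescent detection.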
* marks the source's active call; other numbers are inactive results; x = no result given. An excerpt weighted towards active compounds, which were near 2.9% of everything screened.

SMILES	a7 integrin act	D3 ag	D3 antag
CSc1nc(-c2ccc(Cl)cc2)nn1C(=O)c1ccccc1	16.0%	2.8	1.6
CC(O)CNCCOc1ccccc1OCc1ccccc1 (stereo not given)	-39.3%	-15.1	-79.7*
O=C(c1ccc(Br)s1)N1CCN(C/C=C/c2ccccc2)CC1	-14.5%	-49.6	-74.8*
COc1ccc(CCNC(=O)c2c(O)c3cc(OC)c(OC)cc3[nH]c2=O)cc1OC	-15.2%	-4.2	-4.1
C=CCN1C(=O)C(CC(=O)O)SC1=Nc1ccc(C)cc1 (stereo not given)	-38.4%	5.8	1.2
Cc1onc(-c2ccccc2)c1-c1nnc(-c2ccccc2C(F)(F)F)o1	-3.5%	1.7	8.1
COc1ccc(N2CCN(C(CNC(=O)c3cccs3)c3ccco3)CC2)cc1 (stereo not given)	7.6%	-0.2	-9.0
COc1ccc(-c2nc3ccc(Br)cn3c2Cc2ccccc2C(F)(F)F)cc1OC	x	4.2	19.5
CCCCCCCCCCC[N+](C)(C)CC/C=C1/c2ccccc2Sc2ccc(Cl)cc21	-24.7%	-3.3	-124.0*
